# Results reported in the antibiotic and cytotoxicity screens of Wong et al. (2023).
# About 1,500 (3.8%) of roughly 39,000 compounds were called active. What follows is part of a selection rich in actives, with near analogues and random picks from the rest.
# Tested on: HSkMC (human skeletal muscle cells)
# Assay: cytotoxicity call (relative viability < 0.9)
# Settings: 10 µM
row,SMILES,cytotoxicity call
1,COc1ccc(CN(C)C[C@@H]2OCCCC[C@@H](C)Oc3ccc(NC(=O)Nc4ccc(C(F)(F)F)cc4)cc3C(=O)N([C@@H](C)CO)C[C@H]2C)cc1,active
2,C[C@H](CO)N1C[C@H](C)[C@H](CN(C)CC2CCCCC2)Oc2ccc(NC(=O)Nc3ccc(C(F)(F)F)cc3)cc2C1=O,active
3,COc1ccc2c3c([nH]c2c1)[C@@H](CO)N(C[C@]13CN(CC2CCCCC2)C1)C(=O)Nc1cccc(c1)F,active
4,COc1ccc(NC(=O)Nc2ccc3c(c2)CC(=O)N([C@H](C)CO)C[C@@H](C)[C@@H](CN(C)Cc2ccc(Oc4ccccc4)cc2)O3)cc1,inactive
5,Cc1nnc(=O)[nH]c1NNc1ccccc1,inactive
6,C[C@H]1CN([C@@H](C)CO)C(=O)c2cccc(NC(=O)Nc3ccc4c(c3)OCO4)c2O[C@H]1CN(C)Cc1ccc(Oc2ccccc2)cc1,inactive
7,CC(C)(C)C(=O)N1CCNCC1,inactive
8,C[C@@H]1CN([C@H](C)CO)C(=O)Cc2cc(NC(=O)Nc3ccc4c(c3)OCO4)ccc2O[C@@H]1CN(C)S(C)(=O)=O,inactive
9,C[C@]12C=CC(=O)N[C@@H]1CC[C@@H]1[C@@H]2CC[C@]2(C)[C@@H](C(=O)Nc3cc(C(F)(F)F)ccc3C(F)(F)F)CC[C@@H]12,inactive
10,C[C@@H]1CN([C@H](C)CO)C(=O)c2cc(NC(=O)Cc3cn(C)c4ccccc34)ccc2O[C@@H]1CN(C)Cc1ccc(Cl)c(Cl)c1,active
11,CCC(=O)Oc1ccc2c(c1)CCC1C2CCC2(C)C1CC(OC(=O)CC)C2OC(=O)CC (configuration not stated),inactive
12,C=CCN1C(=O)[C@@]2(O[C@@H](CCO)[C@H]([Si](C)(C)c3ccc(OC)cc3)[C@H]2C)c2cc(N(C=O)c3ccccc3)ccc21,active
13,CO[C@H](C(=O)N(C)C[C@@H]1OCc2ccccc2-c2c(n(C)c3ccccc23)C(=O)N([C@@H](C)CO)C[C@@H]1C)c1ccccc1,inactive
14,COc1ccc(CN(C)C[C@@H]2Oc3ccc(NS(=O)(=O)c4cn(C)cn4)cc3C(=O)N([C@@H](C)CO)C[C@H]2C)cc1,inactive
15,COc1cc(C=CC(=O)N2CCC=CC2=O)cc(OC)c1OC,active
16,COc1cc(NC(=O)Cn2cnc3c2c(=O)n(C)c(=O)n3C)cc(OC)c1OC,inactive
17,COc1ccc(NC(=O)Nc2ccc3c(c2)C(=O)N([C@@H](C)CO)C[C@@H](C)[C@@H](CN(C)Cc2ccc(Cl)c(Cl)c2)OCCCC[C@H](C)O3)cc1,inactive
18,COc1ccc(NC(=O)Nc2ccc3c(c2)CC(=O)N([C@H](C)CO)C[C@@H](C)[C@H](CN(C)Cc2ccc(Oc4ccccc4)cc2)O3)cc1,inactive
19,COc1cccc(-c2ccc3c(c2)O[C@@H](CN(C)C(=O)C2CCOCC2)[C@@H](C)CN([C@@H](C)CO)S3(=O)=O)c1,inactive
20,C[C@@H]1CN([C@H](C)CO)C(=O)c2cc(NC(=O)Nc3ccccc3)ccc2O[C@@H](C)CCCCO[C@H]1CN(C)Cc1ccncc1,inactive
21,C[C@@H]1CN([C@@H](C)CO)C(=O)c2c(c3ccccc3n2C)-c2ccccc2CO[C@H]1CN(C)Cc1ccc(-c2ccccc2)cc1,inactive
22,COCCC(=O)NS(=O)(=O)c1ccccc1,inactive
23,CC(C)NC(=O)N(C)C[C@@H]1Oc2c(NC(=O)NC3CCCCC3)cccc2C(=O)N([C@@H](C)CO)C[C@@H]1C,inactive

row,SMILES,cytotoxicity call
1,Cc1noc(C)c1S(=O)(=O)N(C)C[C@@H]1OCCCC[C@@H](C)Oc2ccc(NS(C)(=O)=O)cc2C(=O)N([C@@H](C)CO)C[C@@H]1C,inactive
2,C[C@@H]1CN([C@@H](C)CO)C(=O)c2cc(NS(=O)(=O)c3ccc(Cl)cc3)ccc2O[C@@H](C)CCCCO[C@@H]1CN(C)Cc1ccc(C(F)(F)F)cc1,inactive
3,Cc1nn(C)c(Cl)c1S(=O)(=O)NC(=O)[C@@]1(C)CCN1C(=O)c1ccccc1CCc1ccccc1,inactive
4,CO[C@@H]1CN(C)C(=O)c2ccc(NC(=O)Nc3cccc(F)c3)cc2OC[C@@H](C)N(C(=O)Nc2c(C)noc2C)C[C@@H]1C,inactive
5,C[C@@H]1CCCCO[C@H](CN(C)C(=O)NC2CCCCC2)[C@H](C)CN([C@H](C)CO)C(=O)c2cc(NC(=O)NC3CCCCC3)ccc2O1,inactive
6,CO[C@@H]1CN(C)C(=O)c2ccc(NS(=O)(=O)CC(F)(F)F)cc2OC[C@@H](C)N(Cc2nccs2)C[C@@H]1C,inactive
7,CCCCc1oc2ccc(NS(C)(=O)=O)cc2c1C(=O)c1ccc(OCCCN(CCCC)CCCC)cc1,active
8,CC[C@H]1OC[C@@H]2CN(C(=O)CN(C)C)CC[C@H]21,inactive
9,C[C@H]1CN([C@@H](C)CO)C(=O)c2cc(NC(=O)Cc3cn(C)c4ccccc34)ccc2O[C@@H]1CN(C)Cc1ccc(C(=O)Nc2ccccc2N)cc1,active
10,COc1cc(C(=O)N2CCC(N3CCN(C)CC3)CC2)ccc1Nc1ncc2c(n1)N(C)c1ccccc1C(=O)N2C,inactive
11,COc1ccc(S(=O)(=O)Nc2ccc3c(c2)C(=O)N([C@H](C)CO)C[C@H](C)[C@@H](CN(C)Cc2ccc(C(F)(F)F)cc2)OCCCC[C@H](C)O3)cc1,inactive
12,C[C@@H]1CN([C@@H](C)CO)C(=O)c2cc(NC(=O)Nc3ccccc3)ccc2O[C@@H](C)CCCCO[C@@H]1CN(C)Cc1ccncc1,inactive
13,C[C@@H](O[C@H]1OCCN(Cc2n[nH]nc2CN(C)C)[C@H]1c1ccc(F)cc1)c1cc(C(F)(F)F)cc(C(F)(F)F)c1,inactive
14,Cc1noc(C)c1NC(=O)N(C)C[C@H]1Oc2ccc(NS(=O)(=O)c3c(C)noc3C)cc2C(=O)N([C@@H](C)CO)C[C@@H]1C,inactive
15,O=C(C[C@@H]1C[C@H]2c3cc(NS(=O)(=O)c4ccc(F)cc4)ccc3O[C@H]2[C@H](CO)O1)NCc1ccccn1,inactive
16,COc1ccc(S(=O)(=O)N(C)C[C@H]2OCc3cn(nn3)CCCC(=O)N([C@@H](C)CO)C[C@H]2C)cc1,inactive
17,COc1ccc2c3c([nH]c2c1)[C@@H](CO)N(C[C@]13CN(C1)S(=O)(=O)C)C(=O)C1CCOCC1,inactive
18,COc1ccc(NC(=O)Nc2ccc3c(c2)C(=O)N([C@H](C)CO)C[C@@H](C)[C@@H](CN(C)CC2CCCCC2)OCCCC[C@@H](C)O3)cc1,active
19,Cn1c(Nc2ccc(C(F)(F)F)cc2)nc2cc(Oc3ccnc(-c4ncc(C(F)(F)F)[nH]4)c3)ccc21,active
20,COCCCNC(=O)[C@@]1(Cc2ccccc2I)c2ccccc2C(=O)N(C2CCCCC2)[C@H]1c1ccc(CO)cc1,inactive
21,C[C@@H]1CCCCO[C@H](CN(C)C(=O)NC2CCCCC2)[C@@H](C)CN([C@@H](C)CO)C(=O)c2cc(NC(=O)Nc3ccc(C(F)(F)F)cc3)ccc2O1,inactive
22,C[C@H]1CCCCO[C@H](CN(C)C(=O)Cc2ccccc2)[C@@H](C)CN([C@@H](C)CO)C(=O)c2cc(NC(=O)Nc3ccccc3)ccc2O1,inactive
23,C[C@H]1CN([C@@H](C)CO)C(=O)Cc2cc(NC(=O)Nc3ccc(C(F)(F)F)cc3)ccc2O[C@@H]1CN(C)S(=O)(=O)c1ccc(Cl)cc1,inactive

row,SMILES,cytotoxicity call
1,C[C@@H]1CN([C@@H](C)CO)S(=O)(=O)c2ccc(C#Cc3ccncc3)cc2O[C@H]1CN(C)C(=O)Nc1ccc2c(c1)OCO2,active
2,CO[C@@]12[C@H](COC(N)=O)C3=C(C(=O)C(C)=C(N)C3=O)N1C[C@@H]1N[C@@H]12,inactive
3,Cc1noc(C)c1NC(=O)Nc1ccc2c(c1)C(=O)N([C@H](C)CO)C[C@@H](C)[C@@H](CN(C)Cc1ccc(Oc3ccccc3)cc1)O2,inactive
4,C[C@@H]1CCCCO[C@H](CN(C)Cc2ccc(C(F)(F)F)cc2)[C@H](C)CN([C@@H](C)CO)C(=O)c2cc(NC(=O)Nc3ccccc3)ccc2O1,inactive
5,C[C@H]1CN([C@@H](C)CO)C(=O)Cc2cc(NC(=O)CCCCCC(=O)Nc3ccccc3N)ccc2O[C@@H]1CN(C)Cc1ccc(Cl)c(Cl)c1,inactive
6,Cc1ccc(S(=O)(=O)Nc2ccc3c(c2)C(=O)N([C@@H](C)CO)C[C@H](C)[C@@H](CN(C)Cc2ccc(Cl)c(Cl)c2)OCCCC[C@@H](C)O3)cc1,active
7,Cc1ccc(S(=O)(=O)N(C)C[C@H]2Oc3c(NC(=O)Nc4ccc(C(F)(F)F)cc4)cccc3C(=O)N([C@H](C)CO)C[C@H]2C)cc1,active
8,Cc1ccc(S(=O)(=O)Nc2ccc3c(c2)CC(=O)N([C@H](C)CO)C[C@@H](C)[C@H](CN(C)Cc2ccc(-c4ccccc4)cc2)O3)cc1,active
9,CCNC(=O)C[C@H]1C=C[C@@H](NC(=O)C2CC2)[C@H](CO)O1,inactive
10,C[C@H](CO)N1C[C@H](C)[C@H](CN(C)Cc2ccc(C(F)(F)F)cc2)Oc2ccc(NC(=O)Nc3ccc4c(c3)OCO4)cc2C1=O,inactive
11,Cc1ccc(S(=O)(=O)Nc2ccc3c(c2)C(=O)N([C@@H](C)CO)C[C@@H](C)[C@@H](CN(C)Cc2ccc(-c4ccccc4)cc2)O3)cc1,inactive
12,Cc1ccc2sc(N(CCCN(C)C)C(=O)c3ccc(S(=O)(=O)N(C)C4CCCCC4)cc3)nc2c1C,active
13,C[C@H]1CN([C@@H](C)CO)C(=O)c2cc(NC(=O)Cc3cn(C)c4ccccc34)ccc2O[C@H]1CN(C)C(=O)Nc1cccc2ccccc12,inactive
14,CN(C)C(=O)C1CCN(S(C)(=O)=O)CC1,inactive
15,COc1ccc(CN(C)C[C@H]2OCCCC[C@H](C)Oc3ccc(NS(=O)(=O)c4ccc(OC)cc4)cc3C(=O)N([C@H](C)CO)C[C@@H]2C)cc1,inactive
16,COc1cccc(S(=O)(=O)N(C)C[C@H]2Oc3cc(Br)ccc3S(=O)(=O)N([C@@H](C)CO)C[C@H]2C)c1,inactive
17,COC(=O)c1c2oc(c1C(=O)OC)C(=O)N[C@@H](Cc1ccccc1)Cn1cc(nn1)[C@@H](Cc1ccccc1)NC(=O)N[C@H](CO)CC2,inactive
18,C[C@@H]1CCCCO[C@@H](CN(C)S(=O)(=O)c2ccc(F)cc2)[C@@H](C)CN([C@@H](C)CO)C(=O)c2cc(NC(=O)NC3CCCCC3)ccc2O1,inactive
19,CN(C)c1ccc(C(=C2C=CC(=[N+](C)C)C=C2)c2ccc(N(C)C)cc2)cc1.[Cl-],active
20,C[C@H]1CN([C@@H](C)CO)C(=O)Cc2cc(NC(=O)Cc3ccccc3)ccc2O[C@@H]1CN(C)Cc1ccc(Cl)c(Cl)c1,inactive
21,Cc1ccc(S(=O)(=O)N(C)C[C@@H]2Oc3ccc(NS(=O)(=O)c4cn(C)cn4)cc3CC(=O)N([C@@H](C)CO)C[C@H]2C)cc1,inactive
